According to PubChem BioAssay (NCI):
The panel holds about 83,000 compounds, 20% with a hit somewhere; the sample as a whole holds those more often.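 Growth was measured after 48 h exposure to one concentration of compound in 96-well plates. Values under 10 count as active.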 Values without a mark were called inactive. Calls of active or inactive are those of the source.

What was measured:
Assay in all cases: NCI-60 one-dose screen, 48 h (100 = growth as untreated, 0 = no growth, -100 = all killed)
Details in all cases: 10 µM unless noted
SK-MEL-2 melanoma = tested on: SK-MEL-2 melanoma
EKVX NSCLC = tested on: EKVX NSCLC
SN12C renal = tested on: SN12C renal
UO-31 renal = tested on: UO-31 renal
TK-10 renal = tested on: TK-10 renal
ACHN renal = tested on: ACHN renal
CAKI-1 renal = tested on: CAKI-1 renal
A498 renal = tested on: A498 renal
MOLT-4 leukemia = tested on: MOLT-4 leukemia
CCRF-CEM leukemia = tested on: CCRF-CEM leukemia

Row | Compound | growth (SK-MEL-2 melanoma) | growth (EKVX NSCLC) | growth (SN12C renal) | growth (UO-31 renal) | growth (TK-10 renal) | growth (ACHN renal) | growth (CAKI-1 renal) | growth (A498 renal) | growth (MOLT-4 leukemia) | growth (CCRF-CEM leukemia)
1 | c1ccc(N2N=C(c3cccc(Nc4ccncc4)c3)CC2c2ccc3c(c2)OCO3)cc1 (stereo not given) | 39% | 45.8% | 40.8% | 30.6% | 63.1% | 28.7% | 25.7% | 46.1% | 7.98% (active) | –
2 | COc1cc(C2CC(c3cccc(Nc4ccncc4)c3)=NN2C(C)=O)cc(OC)c1OC (stereo not given) | 99.1% | 87.5% | 94% | 89.1% | 97.7% | 99.5% | 78.9% | 94.1% | 84.4% | 92.7%
3 | COc1cc(OC)cc(C2C3=C(COC3=O)Nc3cc(OC)ccc32)c1 (stereo not given) | 1.66% (active) | 53.7% | 25.2% | 46.8% | 65.7% | 28.1% | 36.7% | 1.93% (active) | 17.6% | 19.9%
4 | COc1ccc(-c2c[nH]c(C(=O)O)c2-c2cc(OC)c3c(c2OC)OCO3)cc1 | 109% | 105% | 99.9% | 90.3% | 116% | 100% | 86.4% | 95% | 102% | –
5 | N/C(=N\N=C\c1cc2ccccc2s1)N/N=C/c1cc2ccccc2s1 | 109% | 95.6% | 96.9% | 87.7% | 115% | 107% | 95.3% | 96.5% | 101% | –
6 | Cc1c2c(cc[n+]1Cc1ccc(F)cc1)c1ccc(OCc3cccc(F)c3)cc1n2Cc1cccc(F)c1 | -81.3% (active) | -23.5% (active) | -90.5% (active) | 53.9% | -27.8% (active) | 32.2% | 60.2% | -1.04% (active) | -62.4% (active) | -54.2% (active)
7 | COc1cc2ncnc(Nc3ccc(C(=O)/C=C/c4ccc(C(F)(F)F)cc4F)cc3)c2cc1OC | 105% | 90% | 101% | 75.4% | 110% | 92.3% | 88.2% | 97.4% | 68.3% | 83.8%
8 | CC(=O)O[C@H]1CC[C@@]2(C)[C@@H](CC[C@@H]3[C@@H]2CC[C@@]2(C)[C@H]3CC[C@]2(O)C(C)=O)C1 | 117% | 87.1% | 96.4% | 92.7% | 99.2% | 88.6% | 99.3% | 90% | 97.6% | –
9 | CC[C@@]12C=CCN3CC[C@]4(c5cc(NC(=O)COc6cc(OCC(=O)Nc7cc8c(cc7OC)N(C)[C@H]7[C@@](O)(C(=O)OC)[C@H](OC(C)=O)[C@]9(CC)C=CCN%10CC[C@]87[C@@H]%109)cc7oc(-c8ccccc8)cc(=O)c67)c(OC)cc5N(C)[C@@H]4[C@](O)(C(=O)OC)[C@H]1OC(C)=O)[C@H]32 | 85.1% | 56.8% | 49.4% | 75.9% | 42.8% | 85.4% | 46.8% | 58.6% | 13.1% | –
10 | Cc1cccc(Oc2ccc(Nc3ncnc4ccc(NC(=O)CN(C)C)cc34)cc2Cl)c1 | 84.2% | 31.6% | 36.7% | 23.3% | 36% | 16.8% | 40.8% | 58.7% | 25.9% | 47.7%
11 | CN1CCN(c2c(F)cc(NC3=C(Cl)C(=O)c4ncccc4C3=O)cc2F)CC1 | 99.2% | 91% | 84.2% | 34.3% | 66.9% | -63% (active) | 62.2% | 88.1% | 0.45% (active) | 5.66% (active)
12 | Clc1nc(Cl)c2ncn(CCOCCn3cnc4c(Cl)nc(Cl)nc43)c2n1 | -76.8% (active) | -91.1% (active) | -83.6% (active) | -95.4% (active) | -86% (active) | -89.1% (active) | -94.6% (active) | -92.4% (active) | -68.9% (active) | -45.2% (active)
